Records with an inconclusive call do not appear. Active and inactive are the calls of the source. Calls come from the whole dose curve; as a rule, active = well fitted curve in the direction sought with a large enough effect; inconclusive = small, poorly fitted or top-dose-only effect, or another doubt; inactive = no such curve, though single readings can be large; an effect the other way counts as inactive or inconclusive.
Assays:
[1] = qHTS of pediatric cancer cell lines to identify multiple opportunities for drug repurposing: Confirmatory screen for U-2 OS cells (AID 1347122); note: nearly all actives have a fitted effect of over 65% in size
How it was run: (§1)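 Cells (500-1,000/well) in growth media were settled 5 h at 37 degrees C, then given compounds for 48 h. Viability was read as CellTiter-Glo luminescence. Primary runs used MIPE at 11 points (0.78 nM-46 µM) and NPC at 8 points (0.59 nM-46 µM); follow-ups used 11 points.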

[2] = qHTS of pediatric cancer cell lines to identify multiple opportunities for drug repurposing: Confirmatory screen for Rh41 cells (AID 1347123); note: nearly all actives have a fitted effect of over 60% in size
How it was run: as §1

[3] = qHTS of pediatric cancer cell lines to identify multiple opportunities for drug repurposing: Confirmatory screen for SJ-GBM2 cells (AID 1347116); note: nearly all actives have a fitted effect of over 60% in size
How it was run: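 Viability measured as metabolically active cells via CellTiter-Glo luminescence following 48 hours of compound exposure, 11-point dilutions in confirmatory testing. 500-1,000 cells/well plated 5 hours before dosing; controls were DMSO and 2.3 µM bortezomib.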

[4] = qHTS of pediatric cancer cell lines to identify multiple opportunities for drug repurposing: Confirmatory screen for BT-37 cells (AID 1347117); note: nearly all actives have a fitted effect of over 55% in size
How it was run: as §1

[5] = qHTS of pediatric cancer cell lines to identify multiple opportunities for drug repurposing: Confirmatory screen for TC32 cells (AID 1347118);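 note: cells exposed to compound for 48 h before the read; nearly all actives have a fitted effect of over 65% in size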
How it was run: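 Luminescent CellTiter-Glo read-out of metabolically active TC32 cells after 48 h compound exposure. Primary: MIPE 11-point, 0.78 nM–46 µM; NPC 8-point, 0.59 nM–46 µM. Confirmatory: 11-point dilutions.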

[6] = qHTS of pediatric cancer cell lines to identify multiple opportunities for drug repurposing: Confirmatory screen for MG 63 (6-TG R) cells (AID 1347119); note: nearly all actives have a fitted effect of over 55% in size
How it was run: as §1

[7] = qHTS of pediatric cancer cell lines to identify multiple opportunities for drug repurposing: Confirmatory screen for RD cells (AID 1347124);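 note: cells exposed to compound for 48 h before viability readout; nearly all actives have a fitted effect of over 65% in size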
How it was run: as §1

[8] = qHTS of pediatric cancer cell lines to identify multiple opportunities for drug repurposing: Confirmatory screen for Rh18 cells (AID 1347125); note: nearly all actives have a fitted effect of over 55% in size
How it was run: as §1

[9] = qHTS of pediatric cancer cell lines to identify multiple opportunities for drug repurposing: Confirmatory screen for Rh30 cells (AID 1347126); note: nearly all actives have a fitted effect of over 55% in size
How it was run: as §1

[10] = qHTS of pediatric cancer cell lines to identify multiple opportunities for drug repurposing: Confirmatory screen for Saos-2 cells (AID 1347127); note: nearly all actives have a fitted effect of over 60% in size
How it was run: as §1

Measured: Potency
Potency is the fitted concentration of half-maximal effect.

O=C(O)Cc1ccccc1
inactive: [1] | [2]

CC[n+]1c(-c2ccccc2)c2cc(N)ccc2c2ccc(N)cc21
active: [3] 3.69 µM | [4] 1.04 µM | [5] 1.17 µM | [6] 5.85 µM | [2] 1.65 µM | [7] 14.7 µM | [8] 4.14 µM | [9] 2.61 µM | [10] 16.5 µM

CN1[C@@H]2CC[C@H]1CC(OC(=O)c1cc(Cl)cc(Cl)c1)C2 (stereo partly specified)
not listed: [2] | [4] | [7]
inactive: all other assays above

CCCCCCCCCCCC[N+](C)(C)CCOc1ccccc1
active: [4] 20.8 µM | [5] 7.37 µM | [6] 20.8 µM | [1] 13.1 µM | [2] 7.37 µM | [7] 18.5 µM | [8] 20.8 µM | [9] 16.5 µM | [10] 14.7 µM

CCCCCCCCC(=O)NCc1ccc(O)c(OC)c1
active: [5] 5.22 µM
inactive: all other assays above

C[C@@H]1O[C@@H](O[C@@H]2C=C3CC[C@@H]4[C@H](CC[C@]5(C)[C@@H](c6ccc(=O)oc6)CC[C@]45O)[C@@]3(C)CC2)[C@H](O)[C@H](O)[C@H]1O
active: [3] 0.0465 µM | [4] 0.0147 µM | [5] 0.0233 µM | [6] 0.0083 µM | [7] 0.0033 µM | [8] 6.57 µM | [10] 0.185 µM

CCc1ccc(C2CCNCC2)cc1
not listed: [3] | [5] | [7]
inactive: all other assays above

COc1ccc(C(=O)N2CCCC2=O)cc1
inactive: [1] | [2] | [10]
active: [5] 14.7 µM | [6] 29.3 µM

Source: PubChem BioAssay (NCATS)
